Compound activity: PubChem BioAssay, The Scripps Research Institute Molecular Screening Center
hgDAF12 agonist: H. glycines DAF-12 receptor agonists, primary screen, cell-based, luminescence, HEK293, GAL4 fusion, UAS-luciferase; HEK293 GAL4-hgDAF12 UAS-luciferase reporter, agonist luminescence; normalized to butyrate control; 370,000 compounds, 1.8% hits; AID 687014, 2013; activation, % at 6.8 µM; Nuclear hormone receptor DAF-12 (Heterodera glycines), GAL4 fusion;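 active = activation above a cutoff set at the mean of all screened compounds plus 3 SD, cut at about 10% in these data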;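 note: 0% = DMSO wells and 100% = sodium butyrate wells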
DAX1 inh-1: DAX1 (NR0B1) inhibitors on StAR promoter, primary screen, cell-based, luminescence, SF-1 (NR5A1), full-length DAX-1; HEK293T StAR-luciferase reporter, SF-1/DAX-1 repression relief; inhibition, % at 6.8 µM; 370,000 compounds, 1.1% hits;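 active = inhibition above the mean over all tested compounds plus 3 SD, cut at about 3.6% in these data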;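 note: 0% = DAX-1 cells with DMSO and 100% = cells lacking DAX-1 with DMSO; higher inhibition means more luminescence from relief of DAX-1 repression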
hcDAF-12 act: H. contortus DAF-12 nuclear receptor activators, primary screen, cell-based, luminescence, HEK293, lit1-tk-luc reporter; activation, % at 6.8 µM; HEK293 hcDAF-12 lit1-tk-luc reporter; 0% DMSO, 100% Δ7-dafachronic acid; AID 652067, 2013; 370,000 compounds, 1.4% hits;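 active = activation above the mean of all tested compounds plus 3 SD, cut at about 5.5% in these data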;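 note: 100% = response to 3 µM Δ7-dafachronic acid high control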
ssDAF-12 act: S. stercoralis DAF-12 nuclear receptor activators, primary screen, cell-based, luminescence, HEK293, GRIP1 co-expression, lit1-tk-luc. HEK293 ssDAF-12/GRIP1 lit1-tk-luc reporter; % of 3 µM dafachronic acid response. activation, % at 6.8 µM. Nuclear hormone receptor DAF-12 (Strongyloides stercoralis). 370,000 compounds, 1% hits. AID 652126, 2013;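 active = activation above the mean over all tested compounds plus 3 SD, cut at about 0.9% in these data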;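 note: 0% = DMSO-only wells and 100% = 3 µM delta7-dafachronic acid wells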
DAX1 inh-2: DAX1 (NR0B1) inhibitors, primary screen, cell-based, HEK293, Gal4-DAX1, luciferase luminescence. Nuclear receptor subfamily 0 group B member 1 (Homo sapiens), P51843. HEK293 Gal4-DAX1 luciferase reporter. inhibition, % at 6.75 µM. 340,000 compounds, 0.99% hits;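 active = inhibition above the mean over all tested compounds plus 3 SD, cut at about 4.2% in these data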;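 note: 0% = DAX1-transfected cells with DMSO and 100% = empty-vector control cells with DMSO; inhibition shows as a rise in luminescence from relieved DAX1 repression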
Target sequence (P51843 207-470 limits assumed): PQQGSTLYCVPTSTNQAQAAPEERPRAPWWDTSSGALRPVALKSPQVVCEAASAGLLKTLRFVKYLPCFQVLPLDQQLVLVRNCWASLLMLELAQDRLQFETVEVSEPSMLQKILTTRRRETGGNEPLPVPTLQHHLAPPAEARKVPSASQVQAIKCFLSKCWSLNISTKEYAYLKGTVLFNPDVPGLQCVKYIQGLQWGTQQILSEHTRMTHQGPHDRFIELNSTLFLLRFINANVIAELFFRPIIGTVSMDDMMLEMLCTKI
Numbers without * were called inactive; . = no result given. Sampled rows, rich in hits. Any-hit rate of the full collection: about 4.1%.

SMILES | hgDAF12 agonist | DAX1 inh-1 | hcDAF-12 act | ssDAF-12 act | DAX1 inh-2
COc1ccc(C(O)c2nc(-c3cnc4ccccc4c3)cs2)cc1 (stereo not drawn) | 10 | 2 | 2 | 0 | .
C=CCN=C1NC(c2ccccc2)C(C(=O)OC)=C(C)N1Cc1cccc(C(F)(F)F)c1 (stereo not drawn) | 2 | 1 | 2 | -2 | .
CC(Sc1ccccn1)C(=O)Nc1ccccc1 (stereo not drawn) | 13* | 2 | 3 | 0 | 2
O=C(O)C(Cc1c[nH]c2ccccc12)NS(=O)(=O)c1ccc2ccccc2c1 (stereo not drawn) | 1 | 0 | 4 | 0 | 1
Cc1cc(NC(=O)CSc2ccc(-c3cccc([N+](=O)[O-])c3)nn2)no1 | -2 | 4.0* | 2 | 0 | 0
Cc1occc1C(=O)NNC(=O)CN1C(=O)NC2(CCCCC2)C1=O | 2 | 0 | -1 | 0 | 0
COC(=O)C(Cc1c[nH]c2ccccc12)NC(=O)C(=O)c1c[nH]c2ccccc12 (stereo not drawn) | 3 | 0 | 5.9* | 0 | 0
CCN(C(=O)CSc1nnc(-c2cccnc2)n1Cc1ccco1)c1ccccc1C | 3 | 0 | -1 | -2 | .
CCOC(=O)CC[C@H]1CC[C@]2(CCCN(S(=O)(=O)C3CCCCC3)C2)O1 | 0 | -1 | 0 | -1 | .
CC(C)Oc1ccc(C(CC(=O)O)Cc2ccccc2)cc1 (stereo not drawn) | 0 | -1 | -2 | -1 | 0
COc1ccc(Cc2c(-c3ccc(C#N)cc3)nc3c4ccccc4ccn23)c(C)c1 | 5 | -1 | 2 | -1 | .
COc1cc(-c2csc(C)n2)ccc1O | 1 | 0 | 0 | -1 | 4.3*
C/C(=N\Nc1ccc([N+](=O)[O-])cc1)c1cc2ccccc2o1 | 4 | 0 | 6.4* | -1 | 0
Cc1ccc2cccc(NC(=S)NC(=O)c3ccccc3)c2n1 | 2 | 0 | 5.7* | 1.0* | -1
Cc1cccc(C(=O)N=c2sccn2C)c1[N+](=O)[O-] | 11* | 4.5* | 0 | 0 | 1
Cc1cc2sc3ccccc3c(=O)c2c(C)c1O | 9 | 2 | 4 | 1.1* | 0
COc1ccccc1Oc1ccc(N/C=C/C(=O)c2ccco2)cc1 | 9 | 2 | 4 | -1 | 1
COc1ccc(CCN(C)C(=O)CCc2nnc(-c3ccccc3)o2)cc1OC | 11* | 1 | 4 | 0 | 2
CCOc1cc(/C=N/Nc2cccc(C(=O)O)c2)ccc1OC(=O)c1ccccc1 | 10 | 3 | 2 | 1.1* | -4
Cc1cccc(C)c1NC(=O)CN1CCCC1 | -3 | 0 | -1 | -1 | 4.5*
CC(=O)Nc1c(C(=O)O)[nH]c2ccccc12 | -1 | 0 | 6.1* | 1 | 0
CCOc1ccc(N=C(C)C2=C(O)c3ccccc3C2=O)cc1 | 10 | 1 | 2 | 0 | 3
Fc1ccc(Cc2nnc(-c3cccs3)o2)cc1 | 7 | 0 | 0 | -1 | 4.3*
CCCCCCCc1c(O)nc(SCC(=O)O)[nH]c1=O | -2 | 0 | 0 | -2 | 5.1*
COc1ccc(C2CC(c3ccc(OC)c(OC)c3)=NN2S(C)(=O)=O)cc1 (stereo not drawn) | 13* | 2 | 4 | 0 | 4.6*
SMILES | hgDAF12 agonist | DAX1 inh-1 | hcDAF-12 act | ssDAF-12 act | DAX1 inh-2
C[C@H](CO)N1C[C@H](C)[C@@H](CN(C)C(=O)Nc2ccccc2)Oc2ccc(NC(=O)c3ccncc3)cc2C1=O | 1 | 0 | 3 | -1 | 2
CCOC(=O)[C@@]12CCC3=C1N(CCC3)C(=O)[C@H](CC(=O)NCCc1ccccc1OC)C2 | -2 | -1 | -3 | 0.9* | .
COC(=O)c1ccccc1S(=O)(=O)N1CCC(C(=O)NCCC2=CCCCC2)CC1 | -1 | -2 | 0 | -1 | 0
c1ccc(Cn2ccc(-c3cnc(-c4ccccc4)s3)n2)cc1 | 12* | 2 | 3 | 0 | 0
CCOC(=O)c1sc(NC(=O)Nc2ccccc2F)nc1C | 2 | 3.7* | 3 | 0 | -2
O=C(CCc1ccccc1-c1ccccc1CCNC(=O)c1c(F)cccc1F)NCc1ccccc1 | -6 | -1 | -3 | -1 | .
CC(CCN1CCC(C(O)(c2ccccc2)c2ccccc2)CC1)Oc1cc(F)cc(C#N)c1 (stereo not drawn) | -1 | 0 | 3 | -1 | .
CN(c1ccccc1)S(=O)(=O)c1ccc(Cl)c(C(=O)NCC(c2ccco2)N2CCCC2)c1 (stereo not drawn) | -1 | -1 | -2 | -2 | 0
O=c1[nH]c(/C=C\c2cccc(F)c2)nc(O)c1[N+](=O)[O-] | 0 | 0 | 0 | -1 | 1
Cc1nn(-c2ccccc2)c(N)c1N=Nc1ccccc1 | 10 | 1 | 4 | 0 | 1
COc1ccc(-c2noc(-c3cccnc3)n2)cc1OC | 9 | 2 | 1 | -1 | 4
Cc1ccc(NC(=O)Nc2ccc(Cl)c(Cl)c2)nc1 | 1 | 0 | 0 | -1 | -1
Cc1ccc(Cl)cc1-c1cc(C(=O)Nc2ccc(F)cc2)[nH]n1 | 2 | 4.1* | -1 | -1 | .
O=C(Nc1ccn(CCCNCc2ccc3c(c2)OCO3)c(=O)n1)OCc1ccccc1 | -1 | 0 | -2 | -2 | -1
Cc1c(-n2c(O)c(C3=c4ccccc4=NC3=O)sc2=S)c(=O)n(-c2ccccc2)n1C | -2 | 0 | 5.6* | -1 | 1
COC(=O)c1ccc(CSc2nc3c(c(=O)[nH]2)CCC3)cc1 | 1 | 3.7* | 0 | -2 | .
CCOc1ccc2nc(SCc3ccccc3C#N)sc2c1 | 11* | 1 | 1 | -1 | 3
COc1cc(NC(=O)c2cc(C3CC3)on2)c(OC)cc1Cl | 4 | -1 | 6.4* | 0 | 0
Cc1cc(Br)cn2c(Cc3ccccc3C(F)(F)F)c(-c3ccco3)nc12 | -2 | -1 | -1 | -1 | .
CCCCNC[C@@]12CO[C@H](c3ccc(Cl)cc3)N1[C@@H](c1ccc(Cl)cc1)SC2 | 0 | 1 | 0 | 1 | .
CCOC(=O)[C@]12CCCC=C1N(Cc1ccc(OC)cc1)C(=O)[C@@H]2CC(=O)NCc1ccc(C)o1 | -1 | -2 | -4 | -1 | .
